ELG1 repair inh: ELG1-dependent DNA repair inhibition. HEK293T ELG1-luciferase reporter, luminescence, 16 h; DNA damage induced by 5-fluorouridine. Potency, µM (top dose mostly 46.1 µM), for the others: at the highest dose activity change, negative = inhibition, usual class: inhibitors. hit rate 2.3% among 330,000. AID 504467; also: potency is read from the fitted curve at half-maximal effect; nearly all actives have a fitted effect of over 55% in size
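In this reporter screen, reduction of luminescence relative to DMSO vehicle indicated activity. Compounds and 5-fluorouridine were added together to 2,000 cells per well, incubated for 16 hr at 37 °C, then developed with ONE-Glo.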
IL1B secr inh: inflammasome signaling inhibition, IL-1 beta readout. THP-1 LPS/ATP IL-1B secretion, AlphaLISA, 16 h; stronger effect = lower value. activity change, % at 57.5 µM. AID 743279. hit rate 4.7% among 360,000; in the data active = activity change below about -50%; inconclusive = mostly about -30% to -49%
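THP-1 cells pretreated 1 hr with compounds (up to 57.5 uM final), then stimulated with LPS (250 ng/mL final) plus ATP (1.25 mM final); secreted IL-1B measured by AlphaLISA after 16 hr, decreased signal indicating inhibition.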
RORgamma inh: blocks mouse ROR gamma transcriptional activity | P51450 | Drosophila S2 Gal4-RORgamma UAS-luciferase reporter, 20 h | Potency, µM (highest dose often 53.6 µM), inactives show at the highest dose activity change, negative = inhibition, hits mostly inhibitors | hit rate 5.4% among 310,000 | AID 2551; also: potency is read from the fitted curve at half-maximal effect; nearly all actives have a fitted effect of over 60% in size
Target sequence (P51450 whole entry, looked up, the tested form may be a part): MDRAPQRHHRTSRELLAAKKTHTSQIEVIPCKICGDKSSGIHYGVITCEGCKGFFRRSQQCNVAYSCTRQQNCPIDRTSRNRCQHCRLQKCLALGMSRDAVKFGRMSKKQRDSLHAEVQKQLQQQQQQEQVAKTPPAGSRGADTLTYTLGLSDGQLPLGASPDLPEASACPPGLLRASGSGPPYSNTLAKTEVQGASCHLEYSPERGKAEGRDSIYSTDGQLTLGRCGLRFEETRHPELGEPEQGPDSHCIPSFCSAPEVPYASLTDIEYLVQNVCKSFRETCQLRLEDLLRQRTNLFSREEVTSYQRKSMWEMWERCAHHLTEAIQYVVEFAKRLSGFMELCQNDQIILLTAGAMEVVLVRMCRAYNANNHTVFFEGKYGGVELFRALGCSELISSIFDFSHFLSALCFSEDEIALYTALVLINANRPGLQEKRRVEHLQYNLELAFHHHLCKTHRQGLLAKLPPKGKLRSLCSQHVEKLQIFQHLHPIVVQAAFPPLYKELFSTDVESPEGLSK
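ROR gamma transcriptional activity was tracked as Gal4-UAS luciferase output in stably transfected Drosophila Schneider cells, with compound added 1 hr before 700 uM copper sulfate induction and a 20 hr ambient-temperature incubation.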
DT40 TDP1 CPT: growth inhibition of DT40 Tdp1-/-;hTDP1 cells with camptothecin (screen for TDP1 inhibitors); chicken DT40 Tdp1-/-;hTDP1 cells + 20 nM CPT, ATP luminescence, 48 h; AID 686979; hit rate 12% among 420,000; Potency, µM (highest dose often 46.2 µM), inactives show at the top dose activity change, negative = growth inhibition, most hits filed as inhibitors; also: potency is read from the fitted curve at half-maximal effect; nearly all actives have a fitted effect of over 55% in size
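Chicken DT40 Tdp1-/- cells complemented with human TDP1, 400 cells/well, exposed to compounds plus 20 nM camptothecin for at least 48 h at 37 C; viability read as ATP content by CellTiter-Glo luminescence.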
VP16 counter: counter-screen for ROR gamma inhibitors: Gal4-VP16 reporter; hit rate 3.5% among 310,000; Potency, µM (titrated, usually from 53.6 µM), for the others: at the highest dose activity, negative = inhibition, hits mostly inhibitors; Drosophila S2 Gal4-VP16 UAS-luciferase, luminescence, 20 h; AID 2546;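 also: Gal4-VP16 expression switched on by copper sulfate through the metallothionein promoter; potency is read from the fitted curve at half-maximal effect; nearly all actives have a fitted effect of over 50% in size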
DT40 TDP1 no CPT: qHTS for Inhibitors of human tyrosyl-DNA phosphodiesterase 1 (TDP1): qHTS in cells in absence of CPT; DT40 Tdp1-/- hTDP1 cells, no CPT, ATP luminescence, 48 h; Potency, µM (doses to about 46.2 µM), for the others: top-dose activity change, negative = growth inhibition, usual class: inhibitors; hit rate 15% among 420,000; also: potency is read from the fitted curve at half-maximal effect; nearly all actives have a fitted effect of over 55% in size
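Cells were dispensed at 400 per well, compounds added by pin tool, plates incubated ≥48 hr at 37 °C, then CellTiter-Glo added for 30 min at room temperature before luminescence reading. Line: DT40 Tdp1-/- complemented with hTDP1; camptothecin omitted.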
Active calls of the source: *; i = inactive; ? = inconclusive; / = no result given; [ ] = another dose, or the depositor's remark. Only some compounds are listed: those with a hit (about 21% of all), similar ones and a draw of the others. Unless noted, calls follow the shape of the dose curve; as a rule, active = well fitted curve in the direction sought with a large enough effect; inconclusive = small, poorly fitted or top-dose-only effect, or another doubt; inactive = no such curve, though single readings can be large; an effect the other way counts as inactive or inconclusive. % is scaled to controls: 0 for no effect and ±100 for the full control effect.

SMILES	ELG1 repair inh	IL1B secr inh	RORgamma inh	DT40 TDP1 CPT	VP16 counter	DT40 TDP1 no CPT
Cc1c(Cl)cccc1NC(=O)Cn1nnc(-c2nc(-c3ccccc3)no2)c1N	/	/	/	13%	/	5%
CC1CCCC(C)N1C(=O)c1ccc(S(=O)(=O)NCc2ccco2)cc1 (stereo unspecified)	12µM*	31	?	?	-2%	23µM*
CC1CCc2nc3ncn(CC(=O)Nc4cccc(C#N)c4)c(=O)c3cc2C1 (stereo unspecified)	/	/	/	-20%	/	?
CC1=C(c2ccc(C)cc2)S(=O)(=O)NC1=NCc1cccc(F)c1	/	/	/	-21%	/	?
CCN(C(=O)COC(=O)/C=C/c1ccccc1Cl)c1c(N)n(Cc2ccccc2)c(=O)[nH]c1=O	-2%	-13	/	?	/	?
Cc1c(NC(=O)COC(=O)/C=C/c2ccc(Cl)cc2)c(=O)n(-c2ccccc2)n1C	8%	-22	4%	-2%	2%	-19%
COc1ccc2oc(C(=O)Nc3ccc(N4CCOCC4)cc3)c(C)c2c1	?	-57*	/	?	/	?
COc1ccc(CNC(=O)CCCn2c(=O)c3cccn3c3ccc(F)cc32)cc1OC	/	/	/	18µM*	/	18µM*
O=C1C2C3CC(C(Br)C3Br)C2C(=O)N1c1ccccn1 (stereo unspecified)	-5%	2	-6%	-13%	-5%	-10%
COc1ccc(C)cc1NC(=O)CCCN1C(=O)C(c2ccccc2)Oc2cccnc21 (stereo unspecified)	?	-17	21%	?	-6%	?
CCSc1nnc(NC(=O)C2CCCN(C(=O)c3ccc(Cl)cc3)C2)s1 (stereo unspecified)	/	19	/	6.5µM*	/	5.2µM*
CC(C)c1ccc(NC(=O)[C@H](Cc2c[nH]c3ccccc23)NC(=O)[C@@H]2Cc3ccccc3CN2)cc1	?	-22	8%	?	2%	?
CC1Sc2ccc(S(=O)(=O)N3CCC(C(=O)NCc4ccco4)CC3)cc2NC1=O (stereo unspecified)	-23%	0	15%	?	-7%	?
CC1(C(=O)Nc2ccc3c(c2)OCCO3)CCC(=O)N1CCc1c[nH]c2ccccc12 (stereo unspecified)	/	-10	/	-2%	/	-9%
COc1ccc(NS(=O)(=O)CC(C)C)c(OC)c1	3%	1	-5%	4%	-10%	-6%
O=C(NNc1cc(Cl)cc(Cl)c1)c1cccs1	-8%	-15	7%	?	1%	18µM*
Cc1ccc(CCNC(=O)C(C)n2nc(C)c3c(C)n(-c4ccc(C)cc4)nc3c2=O)cc1 (stereo unspecified)	/	/	/	21µM*	/	21µM*
CSc1nnc(-c2sc3cc(C(F)(F)F)cnc3c2-c2ccccc2)n1C	?	10	-17%	4.6µM*	0%	16µM*
CC(=O)NC(c1ccccc1)c1cc(Cl)c2cccnc2c1O (stereo unspecified)	?	87	1.4µM*	?	1.1µM*	?
CCc1ccccc1NC(=O)Cn1nc(-c2cc(C)ccc2C)c2c(c1=O)CCCC2	/	/	/	?	/	15µM*
CC12CCC(CC1O)C2C(=O)O (stereo unspecified)	/	-26	/	7%	/	-4%
N#Cc1cccc(-c2ccc3ncnc(NCc4cccnc4)c3c2)c1	/	/	-39%	-6%	?	-15%
CCOc1cc(N2C(=O)CC3CS(=O)(=O)CC32)c(OCC)cc1NC(=O)c1ccccc1 (stereo unspecified)	7%	21	-2%	?	-9%	21µM*
CCOC(=O)c1c(C)[nH]c(C)c1S(=O)(=O)N1CCCC(C(=O)N2CCN(c3ccc(Cl)cc3)CC2)C1 (stereo unspecified)	/	/	/	16µM*	/	?
Cc1c(Cl)cccc1NC(=O)c1ccc(OCC(=O)NCc2ccccc2)cc1	3%	-14	-9%	?	1%	?
SMILES	ELG1 repair inh	IL1B secr inh	RORgamma inh	DT40 TDP1 CPT	VP16 counter	DT40 TDP1 no CPT
COc1cccc(C(O)c2nc(-c3ccccc3)cs2)c1 (stereo unspecified)	/	-5	/	?	/	16µM*
CC(=O)NC1=CC(=C[N+](=O)[O-])C=C1O	/	-7	/	?	/	-1%
O=C(CCn1c(=S)[nH]c2cc3c(cc2c1=O)OCO3)NCc1cccc(Cl)c1	15%	0	?	-28%	?	10%
CCOc1ccccc1NC(=O)Nc1cc(C(=O)NCc2ccc(C)cc2)ccc1N1CCCC1	/	/	/	8.2µM*	/	8.2µM*
CCOC(=O)c1cc(-c2cccnc2)nn1-c1ccccc1	2%	-98*	-3%	17%	-2%	?
O=c1c(C(c2nnnn2C2CCCCC2)N2CCCCC2)coc2ccc(Cl)cc12 (stereo unspecified)	16%	-19	-8%	?	-4%	21µM*
CCCCN(C)CC(O)Cn1cc(/C=C/C(=O)c2cccs2)c2ccccc21 (stereo unspecified)	17%	-56*	?	18µM*	?	?
O=C(Nc1cccc(F)c1)C1CCCCC1	27%	14	/	-1%	/	1%
COc1ccc2cc3cc(C(=O)NCc4ccco4)oc3nc2c1	7%	-13	11%	?	-16%	?
CS(=O)(=O)Nc1ccc2c(c1)[C@@H]1C[C@@H](CC(=O)NCc3cccnc3)O[C@H](CO)[C@@H]1O2	/	32	/	-23%	/	-12%
O=C(Cn1c(=O)n(-c2ccccc2Cl)c(=O)c2sc3ccccc3c21)NC1CCCC1	/	/	/	-22%	/	-2%
Cc1ccc(N/C=C/C(=O)c2cccs2)cc1	?	9	?	?	8.9µM*	-19%
COc1ccc(OC)c(-c2c3c([nH]c(=S)c2C#N)CCCC3)c1	-10%	47	16µM*	1%	?	-30%
CC1CCCN(c2nc3c(c(=O)n(C)c(=O)n3C)n2CCSc2nc3ccccc3s2)C1 (stereo unspecified)	?	-12	-5%	16µM*	-3%	18µM*
O=[N+]([O-])c1ccc(/C=C/c2ccc3cccc(O)c3n2)cc1	?	7	2.5µM*	21µM*	?	16µM*
COC(=O)c1c(-c2cccc3ccccc23)csc1NC(=O)Cc1ccc(OC)c(OC)c1	21µM*	?	4%	26µM*	-22%	12µM*

Screens (PubChem BioAssay)
